The list is not random: actives were taken first. Their share in the collection is about 3.2%.
PrPC surface inh: inhibitors of human cell surface prion protein PrPC, primary screen, cell-based, TR-FRET. Major prion protein (Homo sapiens), P04156. TR-FRET read-out. inhibition, % at 13.8 µM. hit rate 0.43% among 370,000. AID 720596, 2013; in the data active means inhibition above about 24%; further: 0% = median of the test wells and 100% = reference compound wells
TcdB inh: TcdB glycohydrolase inhibitors, primary screen, biochemical, single point, plate reader | Toxin B (Clostridioides difficile), P18177 | TcdB glycohydrolase enzymatic assay | inhibition, % at 9.99 µM | hit rate 0.24% among 350,000 | AID 652162, 2013; in the data active means inhibition above about 10%
Y pestis TopoI: Yersinia pestis topoisomerase I inhibitors, primary screen, biochemical, cleavage product accumulation, plate reader, single point. DNA topoisomerase I (Yersinia pestis CO92). Y. pestis Topo-I cleavage product accumulation. activity, % at 10 µM. hit rate 0.064% among 360,000; in the data active means activity above about 50%, passing the limit was not always enough
FBA Mtb inh: Mtb FBA enzyme inhibitors, primary screen, biochemical, fluorescence, strain H37Rv | Fructose-bisphosphate aldolase (Mycobacterium tuberculosis (strain ATCC 25618 / H37Rv)), … | purified M. tuberculosis FBA, fluorescence read-out | inhibition, % at 1 µM | hit rate 2.3% among 360,000; in the data active means inhibition above about 27%;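 further: 0% = vehicle and 100% = reference inhibitor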
Target sequence (P9WQA3 whole entry, looked up): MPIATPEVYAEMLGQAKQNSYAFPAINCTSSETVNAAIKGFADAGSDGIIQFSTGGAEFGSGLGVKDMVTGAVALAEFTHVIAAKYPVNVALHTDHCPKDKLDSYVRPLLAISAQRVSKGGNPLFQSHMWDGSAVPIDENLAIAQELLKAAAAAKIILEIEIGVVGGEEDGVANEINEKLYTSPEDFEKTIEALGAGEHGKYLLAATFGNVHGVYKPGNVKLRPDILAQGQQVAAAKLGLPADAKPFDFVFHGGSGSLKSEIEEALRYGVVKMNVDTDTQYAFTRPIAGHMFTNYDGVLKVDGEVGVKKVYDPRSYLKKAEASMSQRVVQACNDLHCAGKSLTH
GDH-TPI inh: GDH-TPI coupling enzyme inhibitors, primary screen, artefact control for M. tuberculosis FBA inhibitor project, biochemical, absorbance, full deck; GDH-TPI coupled enzyme counterscreen, NADH absorbance; inhibition, % at 4.8 µM; hit rate 1.2% among 360,000; in the data active means inhibition above about 30%;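 further: 0% = DMSO wells and 100% = wells lacking the enzyme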
An asterisk follows results filed as active.

Results for CN(C)c1ccc(/C=N/NC(=O)CNC(=O)/C=C/c2ccco2)cc1 ?
PrPC surface inh: -4; TcdB inh: 1; Y pestis TopoI: -11; FBA Mtb inh: 6; GDH-TPI inh: 40*

Results for Cc1cc(C)n2nc(-c3ccc(F)cc3)nc2n1 ?
PrPC surface inh: -19; Y pestis TopoI: -5; FBA Mtb inh: 0; GDH-TPI inh: 7

How did CCOc1cc(NC(=S)NCC2CCCO2)c(OCC)cc1NC(=O)c1ccc(F)cc1 (stereo unspecified) do in these assays?
PrPC surface inh: 7; TcdB inh: 19*; Y pestis TopoI: -6; FBA Mtb inh: -1; GDH-TPI inh: 21

How did COc1ccc(/C=C/C(=O)c2ccoc2)cc1 do in these assays?
PrPC surface inh: -3; TcdB inh: -2; Y pestis TopoI: -2; FBA Mtb inh: 1; GDH-TPI inh: 38*

Results for Cc1ccc(SCC(=O)Nc2ccc(-c3nnc(-c4ccco4)o3)cc2)cc1 ?
PrPC surface inh: -9; Y pestis TopoI: 7; FBA Mtb inh: 1; GDH-TPI inh: 31*

What do the screens show for `Cc1cc(=O)[nH]c(N/N=C/C=C/c2ccccc2)n1`?
PrPC surface inh: -1; TcdB inh: -5; Y pestis TopoI: 3; FBA Mtb inh: -2; GDH-TPI inh: 38*

Results for Cc1c(CN2CCCCC2C)c(=O)n(-c2ccccc2)n1C (stereo unspecified) ?
PrPC surface inh: -2; Y pestis TopoI: 12; FBA Mtb inh: 2; GDH-TPI inh: 1

Results for CCOc1ccccc1Oc1c(C)oc2cc(OC(=O)c3ccco3)ccc2c1=O ?
PrPC surface inh: 2; Y pestis TopoI: 3; FBA Mtb inh: 17; GDH-TPI inh: 12

Results for CO[C@H]1CN(C)C(=O)c2cc(NC(=O)C3CCC3)ccc2OC[C@@H](C)N(Cc2ccccn2)C[C@@H]1C ?
TcdB inh: 1

What do the screens show for `CCCC(=O)Nc1cccc(-c2cn3cccnc3n2)c1`?
PrPC surface inh: -6; TcdB inh: -1; Y pestis TopoI: 1; FBA Mtb inh: 189*; GDH-TPI inh: 30

Results for CO[C@H]1CC[C@H]2CCOc3ccc(C#N)cc3C(=O)N(C)[C@@H](C)C(=O)N(C)C[C@H]1O2 ?
TcdB inh: 1

Results for COc1cc(C(=O)C(=O)c2ccc(OC)c(OC)c2)ccc1O ?
PrPC surface inh: 4; TcdB inh: -3; Y pestis TopoI: 8; FBA Mtb inh: -6; GDH-TPI inh: 32*

Results for Nc1c(C(=O)NCCCc2ccccc2)c2nc3ccccc3nc2n1Cc1cccs1 ?
PrPC surface inh: 6; Y pestis TopoI: 5; FBA Mtb inh: 5; GDH-TPI inh: 0

How did COc1cccc(/C=N/Nc2ncnc3scc(-c4ccccc4)c23)c1OC do in these assays?
PrPC surface inh: 7; TcdB inh: 3; Y pestis TopoI: 2; FBA Mtb inh: 5; GDH-TPI inh: 41*

What do the screens show for `Cc1ccc(-c2nn3c(C)nnc3s2)cc1N`?
PrPC surface inh: -3; Y pestis TopoI: -4; FBA Mtb inh: 16; GDH-TPI inh: 19

How did CCCNC(=O)C12CCC(C)(c3nc4cc(C)c(C)cc4nc31)C2(C)C (stereo unspecified) do in these assays?
PrPC surface inh: 7; TcdB inh: 1; Y pestis TopoI: -3; FBA Mtb inh: 2; GDH-TPI inh: 55*

Results for CS(=O)(=O)Nc1ccc(C2=NN(S(=O)(=O)c3ccccc3)C(c3cccs3)C2)cc1 (stereo unspecified) ?
PrPC surface inh: 8; Y pestis TopoI: 9; FBA Mtb inh: -4; GDH-TPI inh: 6

How did COc1ccc(-c2cc(C(=O)N/N=C/c3sccc3C)c3ccccc3n2)c(OC)c1 do in these assays?
PrPC surface inh: 2; Y pestis TopoI: 15; FBA Mtb inh: -1; GDH-TPI inh: 34*

How did CN(C)c1ccc(-c2nnc(-c3ccccc3F)o2)cc1 do in these assays?
PrPC surface inh: 1; TcdB inh: 1; Y pestis TopoI: 9; FBA Mtb inh: 22; GDH-TPI inh: 33*

Results for Cc1c(CC(=O)NCC(=O)NCC(=O)N[C@@H](Cc2ccccc2)C(=O)O)c(=O)oc2c(C)c(O)ccc12 ?
PrPC surface inh: -4; TcdB inh: -1; Y pestis TopoI: -9; FBA Mtb inh: active; GDH-TPI inh: 12

Results for O=C(C[C@@H]1CC[C@@H]2[C@H](COC[C@@H](O)CN2C(=O)C2CC2)O1)NCc1ccccc1Cl ?
TcdB inh: 0

How did N#Cc1c(NC(=O)c2ccc(-c3ccccc3[N+](=O)[O-])o2)sc2c1CCCC2 do in these assays?
PrPC surface inh: 0; Y pestis TopoI: -5; FBA Mtb inh: -10; GDH-TPI inh: 32*

Results for CCCc1cn([C@H]2C[C@@H]3O[C@H](CO)CC[C@@H]3O[C@@H]2CCc2ccc(C#CCc3ccccc3)cc2)nn1 ?
TcdB inh: 0

What do the screens show for `CCOC(=O)CCc1c(C)c2ccc(OCc3ccc([N+](=O)[O-])cc3)cc2oc1=O`?
PrPC surface inh: -4; Y pestis TopoI: 0; FBA Mtb inh: 8; GDH-TPI inh: 2

What do the screens show for `COc1ccc(CC(=O)N/N=C/c2ccc(-c3ccc(F)cc3)o2)cc1OC`?
PrPC surface inh: -11; TcdB inh: 1; Y pestis TopoI: 11; FBA Mtb inh: 0; GDH-TPI inh: 45*

Results for CC(=O)Oc1ccc2cc(-c3nc4ccccc4n3C)c(=O)oc2c1 ?
PrPC surface inh: -6; Y pestis TopoI: -5; FBA Mtb inh: active; GDH-TPI inh: 30

What do the screens show for `C[C@@H]1CN([C@@H](C)CO)C(=O)Cc2cc(NC(=O)c3ccncc3)ccc2O[C@H]1CN(C)S(=O)(=O)c1cn(C)cn1`?
TcdB inh: 1

How did CCN(CC)C(=O)CSc1nc2cc(OC)c(OC)cc2c(=O)n1Cc1ccc(Cl)cc1 do in these assays?
PrPC surface inh: -5; Y pestis TopoI: 18; FBA Mtb inh: 27*; GDH-TPI inh: -5

What do the screens show for `O=C(Cc1cc(=O)oc2cc(O)ccc12)NC(Cc1ccc(Cl)cc1)C(=O)O` (stereo unspecified)?
PrPC surface inh: 0; TcdB inh: -3; Y pestis TopoI: -8; FBA Mtb inh: active; GDH-TPI inh: 7

Results for Nc1c(Cl)cc(Cl)cc1C(=O)OCC(=O)N1CCCC1=O ?
Y pestis TopoI: 3; FBA Mtb inh: 13; GDH-TPI inh: 5
